# PubChem BioAssay (Tox21)
# Several values for one entry are separate records, joined by “and”; a condition that tells them apart may be missing. Identical values can stand only once. Inconclusive results are not listed. A call without a number means that no potency is given here. A structure can be active in one record and inactive in another. Activity calls are given as the source filed them. Unless noted, the call rests on the fitted dose curve; in most records, active means well fitted curve in the direction sought with a large enough effect in the repeat runs; inconclusive means weak or mixed curves; inactive means no such curve, though single readings can be large; an effect the other way counts as inactive or inconclusive.
# Columns and labels:
# [1] = target: Luciferin 4-monooxygenase (Photinus pyralis) (UniProt P08659); assay: qHTS assay to identify small molecule inhibitors of firefly luciferase (AID 1224835); further: nearly all actives have a fitted effect of over 25% in size
# Chain of Luciferin 4-monooxygenase (Photinus pyralis) (P08659 whole entry, looked up): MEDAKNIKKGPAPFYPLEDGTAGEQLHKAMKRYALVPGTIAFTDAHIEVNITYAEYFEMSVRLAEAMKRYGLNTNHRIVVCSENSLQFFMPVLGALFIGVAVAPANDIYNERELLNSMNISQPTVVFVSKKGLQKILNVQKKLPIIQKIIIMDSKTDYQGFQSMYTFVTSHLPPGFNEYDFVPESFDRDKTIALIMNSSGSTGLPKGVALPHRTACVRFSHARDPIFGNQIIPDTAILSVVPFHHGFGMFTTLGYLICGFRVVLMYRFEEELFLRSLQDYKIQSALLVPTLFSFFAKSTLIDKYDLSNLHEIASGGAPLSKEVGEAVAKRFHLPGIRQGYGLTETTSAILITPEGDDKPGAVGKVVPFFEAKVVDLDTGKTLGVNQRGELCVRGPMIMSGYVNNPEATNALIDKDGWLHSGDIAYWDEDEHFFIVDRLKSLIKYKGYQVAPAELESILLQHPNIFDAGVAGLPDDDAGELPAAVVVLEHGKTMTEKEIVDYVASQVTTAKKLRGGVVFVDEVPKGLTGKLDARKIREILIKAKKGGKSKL
# In short: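 Biochemical qHTS: compounds run as interplate titrations against purified firefly enzyme, with D-luciferin and ATP each at its KM concentration. Light output recorded by CCD imaging.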
# [2] = qHTS assay to identify small molecule agonists of the constitutive androstane receptor (CAR) signaling pathway - cell viability counter screen (AID 1224836); further: nearly all actives have a fitted effect of over 45% in size
# In short: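 Double-stable HepG2 hepatoma cells (hCAR plus CYP2B6-2.2kb) are treated for 23 h at 37 C with test compounds in 15-point concentration series. PK11195 at 0.75 uM final is co-added. Cell viability is quantified by CellTiter-Fluor.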
# [3] = qHTS assay to identify small molecule antagonists of the constitutive androstane receptor (CAR) signaling pathway - cell viability counter screen (AID 1224837); further: nearly all actives have a fitted effect of over 45% in size
# In short: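 Cells are seeded, rested 4 hr at 37 C/5% CO2, dosed with compound (15-point series) and 50 nM CITCO, incubated a further 23 hr, and then CellTiter-Fluor reagent is added before fluorescence is read. The line is HepG2 with stable hCAR and CYP2B6-2.2kb.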
# [4] = qHTS assay to identify small molecule antagonists of the estrogen related receptor signaling pathway with the pleiotropic PPARgamma coactivator (PGC) from Tox21 10K library (AID 1224841; call rule not given here; further: actives are mostly falling curves and most rising ones were filed inactive; nearly all actives have a fitted effect of over 50% in size)
# In short: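 Cells stably carrying the PGC/ERR reporter, seeded at 2,000 per well, received pin-transferred compounds 6 h post-plating. Exposure lasted 18 h at 37 C. Signal: One-Glo luminescence.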
# [5] = qHTS assay to identify small molecule agonists of the estrogen related receptor signaling pathway with the pleiotropic PPARgamma coactivator (PGC) from Tox21 10K library (AID 1224842); further: nearly all actives have a fitted effect of over 15% in size
# In short: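 PGC/ERR reporter cell line, 2,000 cells per well, incubated 6 h at 37 C before 23 nL compound in DMSO was added. After 18 h at 37 C, One-Glo luminescence read following 30 min at room temperature.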
# [6] = qHTS assay to identify small molecule agonists of the hypoxia (HIF-1) signaling pathway - cell viability counter screen (AID 1224844; calls by dose curve; further: nearly all actives have a fitted effect of over 50% in size)
# In short: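 Viability counter screen: HRE-bla ME-180 cells plated 5 hrs before compound addition, treated 17 hrs at 37C and 5% CO2, then CellTiter-Glo added after the FRET reporter read; luminescence after 30 min.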
# [7] = qHTS assay to identify small molecule antagonists of the estrogen related receptor signaling pathway with the pleiotropic PPARgamma coactivator (PGC) from Tox21 10K library - cell viability counter screen (AID 1224840; active means well fitted cell-killing curve with a large enough effect in the repeat runs, not every such curve was filed as active; further: nearly all actives have a fitted effect of over 40% in size)
# In short: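 Cell viability is measured by CellTiter-Fluor fluorescence in PGC/ERR cells that receive compounds after a 6-hour attachment period and are then incubated 17.5 hours at 37 C.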
# [8] = target: Thyrotropin receptor (Homo sapiens) (UniProt P16473); assay: qHTS assay to identify small molecule agonists of the thyroid stimulating hormone receptor (TSHR) signaling pathway (AID 1224843; calls by dose curve; further: nearly all actives have a fitted effect of over 45% in size)
# Chain of Thyrotropin receptor (Homo sapiens) (P16473 whole entry, looked up): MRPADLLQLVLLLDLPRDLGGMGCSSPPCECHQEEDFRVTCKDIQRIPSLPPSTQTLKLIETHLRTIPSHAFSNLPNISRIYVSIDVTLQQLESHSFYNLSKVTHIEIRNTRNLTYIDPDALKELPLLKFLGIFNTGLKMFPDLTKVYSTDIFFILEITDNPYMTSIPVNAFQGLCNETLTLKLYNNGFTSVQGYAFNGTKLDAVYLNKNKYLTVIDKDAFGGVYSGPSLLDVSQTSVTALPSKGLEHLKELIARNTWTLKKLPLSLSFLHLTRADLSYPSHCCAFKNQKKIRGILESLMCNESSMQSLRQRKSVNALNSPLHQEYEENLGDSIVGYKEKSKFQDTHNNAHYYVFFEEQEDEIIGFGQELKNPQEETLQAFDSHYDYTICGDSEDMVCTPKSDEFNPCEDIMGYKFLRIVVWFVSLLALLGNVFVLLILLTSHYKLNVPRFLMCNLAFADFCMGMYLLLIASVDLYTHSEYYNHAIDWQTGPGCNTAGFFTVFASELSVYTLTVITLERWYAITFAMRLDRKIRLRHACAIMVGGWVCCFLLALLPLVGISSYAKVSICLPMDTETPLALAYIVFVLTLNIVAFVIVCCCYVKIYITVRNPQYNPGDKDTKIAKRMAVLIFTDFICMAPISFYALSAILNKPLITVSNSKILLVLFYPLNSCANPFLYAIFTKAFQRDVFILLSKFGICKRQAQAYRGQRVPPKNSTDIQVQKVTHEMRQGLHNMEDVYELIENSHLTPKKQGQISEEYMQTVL
# In short: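 HEK293/TSHR, 800 cells/well; cpd 30 min RT; add cAMP-d2 + anti-cAMP-cryptate, 1 h RT; fluorescence read on plate reader. 15-pt titration, n=3.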
# [9] = target: Nuclear receptor subfamily 1 group I member 3 (Homo sapiens) (UniProt Q14994); assay: qHTS assay to identify small molecule antagonists of the constitutive androstane receptor (CAR) signaling pathway (AID 1224838);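 further: HepG2 cells stably expressing hCAR with CYP2B6 luciferase reporter stimulated by CITCO; nearly all actives have a fitted effect of over 40% in size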
# Chain of Nuclear receptor subfamily 1 group I member 3 (Homo sapiens) (Q14994 whole entry, looked up): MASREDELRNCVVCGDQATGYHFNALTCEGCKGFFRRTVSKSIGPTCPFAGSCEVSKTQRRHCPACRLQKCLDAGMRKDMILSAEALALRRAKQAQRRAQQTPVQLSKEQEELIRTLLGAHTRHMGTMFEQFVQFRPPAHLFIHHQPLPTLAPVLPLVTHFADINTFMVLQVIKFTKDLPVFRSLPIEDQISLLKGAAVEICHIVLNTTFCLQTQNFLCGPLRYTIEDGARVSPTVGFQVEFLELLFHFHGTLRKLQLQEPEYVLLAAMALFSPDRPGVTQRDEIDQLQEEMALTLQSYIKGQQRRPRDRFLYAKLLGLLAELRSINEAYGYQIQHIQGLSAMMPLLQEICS
# In short: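 Luminescence from a CYP2B6-2.2kb promoter reporter in hCAR-expressing HepG2 cells reflects CAR signaling. Cells received compounds at 15 concentrations and 50 nM CITCO (final), then incubated 24 h at 37 C/5% CO2.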
# [10] = target: Nuclear receptor subfamily 1 group I member 3 (Homo sapiens) (UniProt Q14994); assay: qHTS assay to identify small molecule agonists of the constitutive androstane receptor (CAR) signaling pathway (AID 1224839); further: nearly all actives have a fitted effect of over 15% in size
# In short: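 Readout: firefly luciferase luminescence via ONE-Glo. System: HepG2 double-stable for hCAR and CYP2B6-2.2kb. Conditions: 15-point compound titration, PK11195 at 0.75 uM final, 24 h incubation.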
# Potency means the concentration at half of the fitted maximal effect.
SMILES,Potency [1],Potency [2],Potency [3],Potency [4],Potency [5],Potency [6],Potency [7],Potency [8],Potency [9],Potency [10]
CN(Cc1cc(Br)cc(Br)c1N)C1CCCCC1,inactive,inactive,inactive,inactive,inactive,inactive,–,–,–,–
CCC(C)C(=O)OC (configuration not stated),inactive,inactive,inactive,–,inactive,inactive,inactive,inactive,–,–
O=C(O)c1cccc(Cl)n1,inactive,inactive,inactive,–,–,inactive,inactive,inactive,–,–
CC1=CP(=O)(c2ccccc2)CC1 (configuration not stated),inactive,inactive,inactive,inactive,inactive,inactive,inactive,inactive,–,–
CCOB(OCC)OCC,inactive,inactive,inactive,–,–,inactive,inactive,inactive,–,–
COCC(=O)O[C@]1(CCN(C)CCCc2nc3ccccc3[nH]2)CCc2cc(F)ccc2[C@@H]1C(C)C,inactive,–,29.8 µM (active),–,–,16.9 µM (active),29.8 µM (active),inactive,29.8 µM (active),inactive
Cc1cc(Nc2ccc(O)cc2)ccc1N,63 µM (active),–,–,15.3 µM (active),inactive,24.4 µM (active),24.2 µM (active),–,inactive,inactive
NC(=O)c1nc(-c2cccc(-c3cc(F)ccc3OCC(F)(F)C(F)(F)F)c2)n[nH]1,inactive,61.1 µM (active),–,24.3 µM (active),inactive,–,–,inactive,–,–
NC1(c2ccc(-c3nc4ccn5c(=O)[nH]nc5c4cc3-c3ccccc3)cc2)CCC1,inactive,–,–,3.35 µM (active),inactive,2.13 µM (active),15 µM (active),inactive,11.9 µM (active),inactive
CC(O)C#CC(C)O (configuration not stated),inactive,–,53.9 µM (active),–,–,–,–,–,48.1 µM (active),–
CCOC(=O)N1CCC(=C2c3ccc(Cl)cc3CCc3cccnc32)CC1,inactive,inactive,–,–,–,54.9 µM (active) and inactive,30.6 µM (active),–,inactive,–
CN(C)c1ccc(N=Nc2ccccc2C(=O)O)cc1,3.17 µM (active),–,–,–,–,–,27.3 µM (active),–,inactive,10.9 µM (active)
CN(C)c1ccc(N=NS(=O)(=O)O)cc1,17.8 µM (active),–,–,–,–,–,–,inactive,inactive,–
COc1ccc(-n2nc(CCC(=O)N(C)O)cc2-c2ccc(Cl)cc2)cc1,inactive,–,inactive,–,–,19 µM (active),–,inactive,inactive,–
Cc1nc(Nc2ncc(C(=O)Nc3c(C)cccc3Cl)s2)cc(N2CCN(CCO)CC2)n1,inactive,7.5 µM (active),–,inactive,0.0944 µM (active),inactive,–,inactive,9.44 µM (active),inactive
Clc1ccc(C(Cn2ccnc2)OCc2ccsc2Cl)c(Cl)c1 (configuration not stated),inactive,–,–,18.8 µM (active),inactive,inactive,–,–,inactive,23.7 µM (active)
O=C1NC2CCCCN2C12CCN(CCCN1c3ccccc3CCc3ccc(Cl)cc31)CC2 (configuration not stated),inactive,–,–,10.6 µM (active),inactive,inactive,–,–,–,inactive
CC=O,inactive,–,–,–,–,40.7 µM (active),25.5 µM (active),–,36 µM (active),–
Cc1ccc(CCn2c3c(c4cc(Cl)ccc42)CN(C)CC3)cn1,inactive,inactive,–,inactive,9.44 µM (active),–,–,–,inactive,inactive
Cc1c(C)n(Cc2ccccc2)c2ccc(C(=O)OCCN(C)C)cc12,27.5 µM (active),–,–,inactive,29.8 µM (active),inactive,inactive,inactive,inactive,11.9 µM (active)
CCN(CC)CCCN(c1ccccc1)C1Cc2ccccc2C1,inactive,–,inactive,–,–,23.9 µM (active),inactive,inactive,–,inactive
CCC(C)(C)c1cc(O)c(C(C)(C)CC)cc1O,inactive,–,inactive,–,inactive,–,–,inactive,inactive,–

SMILES,Potency [1],Potency [2],Potency [3],Potency [4],Potency [5],Potency [6],Potency [7],Potency [8],Potency [9],Potency [10]
CCOC(=O)C1=C(C)NC(C)=C(C(=O)OCC)C1c1ccccc1/C=C/C(=O)OC(C)(C)C,inactive,inactive,–,–,inactive,–,–,inactive,inactive,–
COc1ccc2sc(C(=O)Nc3nnn[nH]3)c(OC(C)C)c2c1,inactive,–,–,24.2 µM (active),inactive,24.5 µM (active),–,inactive,27.2 µM (active),–
C=C[C@](C)(O)CC[C@@H]1[C@@]2(C)CCCC(C)(C)[C@@H]2CC[C@@]1(C)O,inactive,61.1 µM (active),–,–,inactive,49 µM (active),61.1 µM (active),19.3 µM (active),inactive,inactive
CCCCCCCCCCOCC(O)CN (configuration not stated),inactive,–,29.8 µM (active),–,inactive,inactive,–,21.1 µM (active),–,inactive
O=C(Nc1ccc(Cl)cc1)Nc1ccc(Cl)c(C(F)(F)F)c1,34.7 µM (active),–,–,5.31 µM (active),inactive,26.8 µM (active),–,inactive,16.8 µM (active),inactive
CCCCCCOc1ccc(O)cc1,35.6 µM (active),–,–,inactive,13.7 µM (active),54.9 µM (active),inactive,inactive,inactive,27.3 µM (active)
Clc1nc2ccccc2s1,inactive,inactive,inactive,–,–,inactive,–,inactive,–,–
CC(=O)OC(OC(C)=O)c1ccc([N+](=O)[O-])o1,inactive,–,62.2 µM (active),–,inactive,–,–,27.8 µM (active),55.4 µM (active),inactive
CCN=c1cc2oc3cc(NCC)c(C)cc3c(-c3ccccc3C(=O)OCC)c-2cc1C,inactive,–,–,–,inactive,38.9 µM (active),inactive,–,54.3 µM (active) and 54.5 µM (active),inactive
CC(NCCC(c1ccccc1)c1ccccc1)c1ccccc1 (configuration not stated),inactive,–,–,–,–,inactive,–,–,–,inactive
O=C(Nc1ccc(Cl)c(Cl)c1)c1cc(Cl)cc(Cl)c1O,3.99 µM (active),–,7.7 µM (active),–,inactive,19.5 µM (active),4.33 µM (active),–,–,–
CC(C)(c1cc(Br)c(OCCO)c(Br)c1)c1cc(Br)c(OCCO)c(Br)c1,inactive,–,–,16.8 µM (active),inactive,42.7 µM (active),42.3 µM (active),–,inactive,–
Cc1cc2c(C(C)C)c(O)c(O)c(C=O)c2c(O)c1-c1c(C)cc2c(C(C)C)c(O)c(O)c(C=O)c2c1O,inactive,–,–,11.9 µM (active),inactive,–,26.6 µM (active),inactive,–,inactive
CN(C)CCCN1c2ccccc2Sc2ccc(C(F)(F)F)cc21,inactive,–,–,–,–,inactive,–,inactive,–,inactive
S=C(SSSSSSC(=S)N1CCCCC1)N1CCCCC1,6.22 µM (active),8.48 µM (active),7.56 µM (active),–,–,3.41 µM (active),–,–,–,–
C=CC(=O)OCC(O)COc1ccccc1 (configuration not stated),inactive,–,–,–,–,38.9 µM (active),–,–,–,inactive
C=CC(=C)CCC=C(C)C,inactive,inactive,–,–,–,inactive,inactive,–,61.1 µM (active),inactive
Clc1ccc(C(Cn2ccnc2)OCc2c(Cl)cccc2Cl)c(Cl)c1 (configuration not stated),inactive,inactive,–,–,inactive,23.9 µM (active),–,–,–,–
CCCOc1sc(C(=O)N2CCC(c3cc(CN)ccc3F)CC2)c(C)c1Br,inactive,–,62.8 µM (active),–,inactive,28.3 µM (active),56 µM (active),–,–,inactive
CCCCCCCCCCCCCOP(=O)(O)O,–,inactive,inactive,inactive,inactive,inactive,inactive,–,inactive,inactive
CC(C)c1ccccc1N,–,inactive,inactive,inactive,inactive,inactive,inactive,inactive,inactive,inactive
Brc1ccccc1-c1ccccc1,–,inactive,inactive,–,inactive,36.8 µM (active),–,–,inactive,inactive

SMILES,Potency [1],Potency [2],Potency [3],Potency [4],Potency [5],Potency [6],Potency [7],Potency [8],Potency [9],Potency [10]
CC(C)c1ccc(O)c(C(C)C)c1,–,inactive,inactive,inactive,inactive,–,–,inactive,inactive,inactive
CC[N+](CC)(CC)Cc1ccccc1,–,inactive,inactive,–,inactive,inactive,inactive,–,inactive,inactive
Cc1cccc(C)n1,–,inactive,inactive,–,–,inactive,inactive,inactive,inactive,inactive
Clc1ccc(C(c2ccccc2Cl)C(Cl)Cl)cc1 (configuration not stated),–,inactive,inactive,–,–,54.9 µM (active),inactive,12.2 µM (active) and 5.31 µM (active),inactive,13.7 µM (active) and 11.9 µM (active)
CS(C)(=O)=O,–,inactive,inactive,–,inactive,inactive,inactive,inactive,inactive,inactive
CC(C)c1cccc(C(C)C)c1N1C(=O)c2ccc(O)cc2C1=O,inactive,–,–,–,–,inactive,inactive,inactive,–,–
CCCCCCCC/C=C\CCCCCCCC(=O)N(C)CC(=O)O,–,inactive,inactive,inactive,inactive,49 µM (active),–,–,inactive,inactive
N#CSCSc1nc2ccccc2s1,–,61.1 µM (active),27.3 µM (active),–,–,6.92 µM (active),61.1 µM (active),–,30.6 µM (active),inactive
CC(CN(C)C)CN1c2ccccc2CCc2ccccc21 (configuration not stated),–,inactive,inactive,–,–,–,–,–,–,–
CN(C)CCOC(c1ccccc1)c1ccccc1 (tested in a mixture with another compound),inactive,–,–,–,–,–,inactive,–,–,–
c1ccc2c(c1)CCC2,–,inactive,inactive,–,–,inactive,inactive,inactive,inactive,inactive
Cc1c(C(=O)O)cccc1[N+](=O)[O-],–,inactive,inactive,–,–,inactive,inactive,inactive,inactive,inactive
CC(=O)c1ccccc1N,–,inactive,inactive,–,–,inactive,–,inactive,inactive,inactive
C[n+]1c2cc(N)ccc2cc2ccc(N)cc21 (tested in a mixture with another compound),inactive,–,–,–,–,inactive,–,–,–,–
Nc1ccc2cc3ccc(N)cc3nc2c1,inactive,–,–,–,–,24.5 µM (active) and inactive,–,–,–,–
CNC(=O)c1cc(Oc2ccc(NC(=O)Nc3ccc(Cl)c(C(F)(F)F)c3)cc2)ccn1,inactive,–,–,–,inactive,inactive,–,inactive,–,–
O=C(Oc1ccccc1)c1cccc(C(=O)Oc2ccccc2)c1,–,inactive,inactive,–,–,inactive,inactive,–,inactive,1.44 µM (active)
CCN(CC)CCOc1ccc(C(O)(Cc2ccc(Cl)cc2)c2ccc(C)cc2)cc1 (configuration not stated),inactive,–,–,–,inactive,–,–,inactive,–,–
CCCCCCCCCCCCCCNCCO,–,inactive,inactive,–,–,inactive,–,inactive,inactive,8.41 µM (active)
CCCCCCCC(OC)OC,–,inactive,inactive,–,–,inactive,inactive,inactive,inactive,inactive
